# Bioassay records (PubChem)
# VLA-4 inh: inhibition in a human VLA-4 binding assay; P13612; VLA-4 expressing cells, ligand binding flow cytometry; inhibition, % (about 7 µM as worked out from the volumes in the protocol); 330,000 compounds, 0.2% hits; AID 2557; in the data active = inhibition above about 50%
# PG9 Ab binder: PG9 antibody binding by small molecule. TR-FRET gp120-PG9 antibody binding. inhibition, % at 6.7 µM. 360,000 compounds, 0.43% hits; in the data active = inhibition above about 8.5%
# Rev-erbA mod: modulators of human Rev-erb alpha DNA binding; P20393; Rev-erbα–FITC-DNA binding, fluorescence polarization, 90 min; activity, % at 10 µM; 370,000 compounds, 0.79% hits;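 active = activity above about 14%, limit read from the data; passing the limit was not always enough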
# Target sequence (P20393 whole entry, looked up): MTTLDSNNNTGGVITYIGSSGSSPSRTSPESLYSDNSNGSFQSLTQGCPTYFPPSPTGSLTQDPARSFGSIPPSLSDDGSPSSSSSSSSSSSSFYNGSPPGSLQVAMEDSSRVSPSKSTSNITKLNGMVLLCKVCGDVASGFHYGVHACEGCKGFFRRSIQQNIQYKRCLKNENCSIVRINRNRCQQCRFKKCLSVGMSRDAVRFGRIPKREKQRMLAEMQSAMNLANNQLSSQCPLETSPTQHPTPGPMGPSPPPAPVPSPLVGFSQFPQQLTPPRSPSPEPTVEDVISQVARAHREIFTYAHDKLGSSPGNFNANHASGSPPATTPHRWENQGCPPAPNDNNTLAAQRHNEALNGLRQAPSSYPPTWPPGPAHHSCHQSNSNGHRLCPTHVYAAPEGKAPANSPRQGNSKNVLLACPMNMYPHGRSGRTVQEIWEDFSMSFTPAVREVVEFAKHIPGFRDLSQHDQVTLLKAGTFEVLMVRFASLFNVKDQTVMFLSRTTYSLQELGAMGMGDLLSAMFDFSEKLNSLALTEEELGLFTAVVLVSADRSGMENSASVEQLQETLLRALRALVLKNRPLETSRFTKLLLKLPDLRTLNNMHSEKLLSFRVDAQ
# Granule exo inh: lytic granule exocytosis inhibition. TALL-104 LAMP-1 surface exposure, flow cytometry; cells stimulated with thapsigargin and PMA. inhibition, % at 10 µM. 360,000 compounds, 0.66% hits;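 active = inhibition above about 55%, limit read from the data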
# ABCB6 inh MLPCN: blocks the human ABCB6 transporter | K562-ABCB6 porphyrin accumulation, flow cytometry, 1 h; hits give low values | Q9NP58 | fluorescence ratio to DMSO, % at 10 µM | 360,000 compounds, 0.19% hits;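 active = fluorescence ratio to DMSO below 75%, the collection mean minus 3 SD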;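 also: signal is porphyrin accumulated inside mitochondria; lower ratio means ABCB6 inhibition with less porphyrin fluorescence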
# PG9 bind confirm: PG9 antibody binding, confirmed; shares compounds with PG9 Ab binder; AID 651571; 1,500 compounds, 90% hits; inhibition, % at 6.7 µM; TR-FRET PG9 antibody binding, biochemical; in the data active = inhibition above about 9%
# PGV04 Ab binding: PGV04 control antibody binding, counter-screen; shares compounds with PG9 Ab binder; TR-FRET PGV04 antibody-gp120 binding, biochemical; inhibition, % at 6.7 µM; 1,500 compounds, 95% hits; in the data active = inhibition above about 9.5%
# A number is an active result; i = inactive; nt = no result shown. Compounds with a hit are over-represented: about 2% of the library has one in this group of screens.
SMILES,VLA-4 inh,PG9 Ab binder,Rev-erbA mod,Granule exo inh,ABCB6 inh MLPCN,PG9 bind confirm,PGV04 Ab binding
Cc1cc(N2C(=O)C(O)=C(C(=O)c3ccc(C)o3)C2c2cccs2)no1 (stereo not drawn),i,9.6,i,i,i,17.4,25.5
COc1ccc(-c2nnc3ccc(SCC(=O)Nc4nccs4)nn23)cc1OC,i,i,i,i,i,nt,nt
O=C(NCCC1CCCCN1S(=O)(=O)c1ccc(F)cc1)C(=O)Nc1ccccc1F (stereo not drawn),i,10,i,i,i,i,i
Cc1cc(NC(=O)CSc2nc(-c3cccs3)cc(C(F)(F)F)n2)no1,i,24.3,i,i,i,34.1,42.5
COc1ccc(Cl)cc1-c1n[nH]c(=S)o1,i,37,i,i,i,36,48
O=C(O)c1ccccc1C(=O)c1cccc2c(Br)cccc12,nt,54,i,i,i,68,83
O=C(N/N=C/c1c(O)ccc2ccccc12)c1cccnc1,i,i,i,i,i,nt,nt
COc1ccc(C2C(C(=O)N3CCN(c4ccccc4Cl)CC3)CC(=O)N2c2ccc(OC)cc2)cc1 (stereo not drawn),nt,nt,i,nt,nt,nt,nt
CC(=O)c1ccc(NC(=O)COc2ccccc2C(=O)Nc2ccccc2)cc1,i,i,i,i,i,nt,nt
Cc1cccc(CNC(=O)NC2CCCCN(Cc3cccc(Cl)c3)C2=O)c1 (stereo not drawn),nt,nt,i,nt,nt,nt,nt
CCc1cccc(CC)c1NC(=O)Cn1c(-c2ccccc2Cl)nc2ccccc21,i,17,i,i,i,19,25
COc1ccccc1-c1n[nH]c(=S)o1,i,18,i,i,i,13,24
c1ccc(Cn2cc(CCOCc3ccccn3)c3ccccc32)cc1,nt,i,i,nt,nt,nt,nt
O=C(c1ccc2ccccc2c1)c1cccc(F)c1C(=O)O,nt,12.6,i,i,i,11.8,17.3
COc1ccc2c(Cl)c(C(N)=O)sc2c1,i,18,i,i,i,26,35
CCOc1ncccc1C(=O)Nc1ccc(S(=O)(=O)N2CCCC2)cc1,i,9.6,i,i,i,13,18
COc1cc(C(=O)Nc2cccc(-c3nc4cc(C)ccc4o3)c2C)cc(OC)c1OC,i,12.2,i,i,i,16.9,27.4
COC(=O)[C@]12C[C@H](CC(=O)NCCc3ccccc3OC)C(=O)N(Cc3cccc4ccccc34)C1=C[C@H](C(C)C)O[C@@H]2C1CC1,nt,nt,i,nt,nt,nt,nt
CN(CCc1ccccn1)C(=O)c1ccc2c(c1)ncn2C1CCCCC1,nt,nt,i,nt,nt,nt,nt
O=C(COC(=O)c1cn(-c2ccccc2)nc1-c1ccccc1)Nc1ncc(Cl)cc1Cl,i,15,i,i,i,22,33
CCOC(=O)C1(Cc2cccc(OC)c2)CCN(Cc2cc(OC)ccc2OC)CC1,i,i,i,i,i,nt,nt
COc1ccc2c(c1)CCC1(C)CC(=O)C(Br)=C21 (stereo not drawn),nt,14.1,i,i,i,23.6,46.7
N#Cc1c(-c2ccccc2)nc(SCc2cccc(Cl)c2)[nH]c1=O,i,8.7,i,i,i,14,21
O=c1c2ccccc2n2c(-c3ccc(C(F)(F)F)cc3)nnc2n1Cc1ccccc1,i,i,i,i,i,nt,nt
COc1ccc2c(-c3ccccc3)cc3nnnn3c2c1,i,9.9,i,i,i,10,24
SMILES,VLA-4 inh,PG9 Ab binder,Rev-erbA mod,Granule exo inh,ABCB6 inh MLPCN,PG9 bind confirm,PGV04 Ab binding
CC(C)(C)OC(=O)N1c2ccccc2[C@]2(N3CCCC3)C[C@H](C(=O)O)N(C(=O)OC(C)(C)C)[C@H]12,nt,nt,i,nt,nt,nt,nt
CCCCN(CC)S(=O)(=O)c1ccc(C(=O)N=c2sc3cc(NC(C)=O)ccc3n2C)cc1,i,i,i,i,i,nt,nt
O=C(Nc1nnc(S(=O)(=O)N2CCCCCC2)s1)c1ccccc1Br,i,i,i,i,i,nt,nt
O=S(=O)(c1ccc(F)c(F)c1F)N1CCN(c2ncnc3sccc23)CC1,i,10.5,i,i,i,i,15.7
CCOc1ccccc1C(=O)Nc1ccc2nc(C)[nH]c(=O)c2c1,nt,nt,i,nt,nt,nt,nt
O=C(CSc1nc2ccccc2c(=O)[nH]1)NCc1ccc(Cl)cc1,i,12.3,i,i,i,24.1,27.4
COC(=O)c1cc(-c2cccc(OCc3ccccc3)c2)c(=O)n2c1CCC2,nt,nt,i,nt,nt,nt,nt
COC(=O)C1(C)CN(S(=O)(=O)c2ccc(C)cc2)c2cc(OC)ccc2C1=O (stereo not drawn),i,8.6,i,i,i,15,18
COc1cc(NC(=O)c2ccccc2)c(C)cc1NC(=O)CSc1nnc(-c2ccco2)n1Cc1ccco1,nt,nt,i,nt,nt,nt,nt
CCCC1CCC2(CC1)CCC2OC(=S)Nc1cccc(C(F)(F)F)c1 (stereo not drawn),nt,nt,i,nt,nt,nt,nt
COc1ccc(C=Nn2c(-c3ccc(F)cc3)n[nH]c2=S)c(OC)c1OC,nt,nt,i,nt,nt,nt,nt
CCC(C(=O)NC1CCCCC1)n1c2ccccc2c2nc(=O)cc(C)n21 (stereo not drawn),i,16.4,i,i,i,i,9.5
Cc1ccc(Sc2c(O)c3ccccc3n(C)c2=O)cc1,nt,14,i,i,i,17,24
CC1(C)O[C@@H]2CC3C4CCC5=CC(=O)C=C[C@]5(C)C4[C@@H](O)C[C@]3(C)[C@]2(C(=O)CO)O1 (stereo partly drawn),nt,nt,i,nt,nt,nt,nt
Cc1cccc(Cc2c(C)nc3c(C(=O)N4CCN(Cc5ccc6c(c5)OCO6)CC4)cnn3c2C)c1,i,i,i,i,i,nt,nt
COc1cccc(OC)c1C(=O)Nc1ccc(C(=O)NCc2ccccc2)cc1,i,9.6,i,i,i,12.2,16.8
COCCN(CCOC)S(=O)(=O)c1ccc(C(=O)Nc2nc(-c3ccncc3)cs2)cc1,i,16,i,i,i,16,21
Cc1ccc(C(=O)C2=C(O)C(=O)N(c3ncccn3)C2c2ccc(F)cc2)o1 (stereo not drawn),i,16.0,i,i,i,18.1,27.5
COc1ccccc1NC(=O)c1nnn(CC(=O)Nc2cc(C)cc(C)c2)c1N,i,i,i,i,i,nt,nt
Cn1c(C(=O)Nc2ccc(Cl)cc2)cc2cc(Cl)ccc21,i,14.1,i,i,i,9.2,16.0
C=CCN1C(=O)[C@H](CC(=O)NCc2cccc(C(F)(F)F)c2)[C@@]2(C(=O)OCC)CCCC=C12,nt,nt,i,nt,nt,nt,nt
O=C(NC1CCSc2ccccc21)c1ccc(C(F)(F)F)cc1 (stereo not drawn),i,11,i,i,i,11,18
CSc1nc(SCC(=O)NCc2ccco2)c2c3c(sc2n1)COC(C)(C)C3,i,i,i,i,i,nt,nt
CCOC(=O)[C@H](CCc1ccccc1)N[C@H]1CCCN2CCC[C@@H](C(=O)O)N2C1=O,nt,nt,i,nt,nt,nt,nt
